Source: PubChem
In the library only some 2.4% were active in any assay of this set; here they are far more common.
Cruzain inh noDet: inhibitors of Trypanosoma cruzi cruzain without detergent; P25779; purified cruzain, Z-FR-AMC fluorescence, no detergent; Potency, µM, for the others: max response, negative = inhibition, most hits filed as inhibitors; hit rate 2.3% among 200,000; AID 1476;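 further: plate controls were enzyme without inhibitor for no effect and buffer without enzyme for full effect; nearly all actives have a fitted effect of over 40% in size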
Target sequence (P25779 123-467 limits assumed): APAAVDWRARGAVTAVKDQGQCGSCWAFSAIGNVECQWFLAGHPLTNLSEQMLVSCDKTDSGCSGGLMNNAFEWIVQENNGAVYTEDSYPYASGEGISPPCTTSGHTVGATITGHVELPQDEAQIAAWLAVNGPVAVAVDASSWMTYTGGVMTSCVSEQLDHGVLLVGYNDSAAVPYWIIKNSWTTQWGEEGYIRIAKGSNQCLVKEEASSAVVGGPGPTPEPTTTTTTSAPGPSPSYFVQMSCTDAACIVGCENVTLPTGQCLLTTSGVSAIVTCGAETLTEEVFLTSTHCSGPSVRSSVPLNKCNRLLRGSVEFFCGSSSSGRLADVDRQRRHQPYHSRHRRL
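Detergent-free condition (0.00005% Triton X-100) in acetate buffer pH 5.5 with DTT. 1.5 nM enzyme and compound were pre-mixed 15 min, then 2 uM Z-FR-AMC substrate added; reaction progress from fluorescence change between first and third reads (60 s).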
Cruzain Triton: cruzain (T. cruzi) inhibition with detergent. P25779. purified cruzain, Z-FR-AMC fluorescence, 0.01% Triton. Potency, µM, without a hit: max response, negative = inhibition, usual class: inhibitors. hit rate 0.43% among 200,000. AID 1478;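 further: plate controls were neutral wells for no effect and buffer without enzyme for full effect; nearly all actives have a fitted effect of over 40% in size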
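Steps: dispense cruzain (1.5 nM final) in acetate buffer pH 5.5 with DTT and 0.01% Triton X-100; pin-transfer compounds; incubate 15 min RT; add Z-FR-AMC (2 uM final); read fluorescence every 30 s, using the 60 s intensity change.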
An asterisk follows results filed as active; u = inconclusive. The call rests on the fitted dose curve; in most records, active means well fitted curve in the direction sought with a large enough effect; inconclusive means small, poorly fitted or top-dose-only effect, or another doubt; inactive means no such curve, though single readings can be large; an effect the other way counts as inactive or inconclusive. Potency means the concentration at half of the fitted maximal effect.

SMILES	Cruzain inh noDet	Cruzain Triton
C=CCn1c(-c2ccccc2)c[nH]c1=S	6.9%	2.0%
O=C(/C=C/c1ccc2c(c1)OCO2)Nc1nc(-c2ccc(F)cc2F)cs1	7.94µM*	-4.7%
Cc1ccc(Cn2c(C)c(CNC3CCCCC3)c(C(=O)O)c2C)cc1	2.6%	-3.1%
O=C(Nc1nc(-c2ccccc2)cs1)C1CCCCN1S(=O)(=O)c1ccccc1 (stereo not drawn)	u	-11.0%
COC(=O)c1ccc(C(C(=O)NC2CCCCC2)N(CCc2ccccc2)C(=O)Cc2cccs2)cc1 (stereo not drawn)	12.6µM*	0.1%
O=C(NCc1ccc(Cl)cc1)c1cc2c(s1)-c1ccccc1SC2	-78.9%	-7.3%
CC(=O)Nc1c2sscc-2n(C)c1=O	-5.7%	14.0%
CCOC(=O)CSc1cc(CS(=O)c2ccc(Cl)cc2)nc(-c2ccccc2)n1 (stereo not drawn)	1.2%	-5.9%
CCSc1nc2c([nH]c3ccccc32)c(=O)n1-c1cccc(OC)c1	3.2%	-7.9%
O=S(=O)(Nc1cccc(-c2ccc(N3CCCCC3)nn2)c1)c1cccs1	u	-5.4%
CCOC(=O)CN1C=C(c2ccc3ccccc3n2)C(C[N+](=O)[O-])c2ccccc21 (stereo not drawn)	25.1µM*	-3.7%
Cc1cc2cc3c(cc2nc1SCC(=O)Nc1nc(C)c(C)s1)OCO3	31.6µM*	4.7%
Cc1ccc(SCC(=O)Nc2ccc(N3CCN(C)CC3)c(F)c2)cc1	-1.0%	-0.9%
CC(=O)c1ccc(NC(=O)c2ccc(-c3nc(CSc4ccccc4)c(C)o3)cc2)cc1	10µM*	-2.4%
CCOc1ccccc1NC(=O)C1CCN(S(=O)(=O)c2ccc3[nH]c(=O)ccc3c2)CC1	10.0%	-3.3%
CCC(=O)CC(c1ccccc1)c1c(O)c2ccccc2sc1=O (stereo not drawn)	-9.9%	-13.9%
Cc1nnc(SCc2nc3ccccc3s2)n1-c1ccccc1	20µM*	-1.8%
CC(C)CCC(C)N=Cc1c(O)n(Cc2ccccc2)c(=O)c2ccccc12 (stereo not drawn)	u	0.5%
COc1cccc(Cn2c(=O)c(-c3ccc(Cl)cc3)nc3cncnc32)c1	-16.6%	-1.2%
COCCCNC(=O)CCCCn1c(=O)c2ccccc2n(CC(=O)Nc2ccc(C)cc2C)c1=O	-7.6%	-1.6%
Cc1ccc(NC(=O)CSc2nnc(-c3ccco3)c(-c3ccco3)n2)cc1	10µM*	25.1µM*
Cc1ccc(N=Cc2c(O)n(-c3ccc4c(c3)OCO4)c(=O)c3ccccc23)cc1	3.16µM*	-2.6%
O=C(NC[C@H]1CCCCN1)c1cc(OCC(F)(F)F)ccc1OCC(F)(F)F	3.1%	-2.3%
COC(=O)c1c(NC(=O)c2cc3ccccc3c(=O)o2)sc2c1CCCC2	0.4%	-1.5%
COc1nc(Nc2ccc([N+](=O)[O-])cc2)nc(NC(C)C)n1	-18.9%	-13.5%
SMILES	Cruzain inh noDet	Cruzain Triton
COc1ccccc1[C@H]1C(c2ccccc2)=NN(c2ccccc2)[C@@H]1CO	u	-26.2%
CC1Cc2ccccc2N1Cc1nc2cc(Cl)ccc2c(=O)[nH]1 (stereo not drawn)	25.1µM*	4.5%
CCOC(=O)c1[nH]c(C)c(CCC(=O)Nc2cccc(SC)c2)c1C	-4.2%	-6.6%
CCOC(=O)C1=C(N)n2c(s/c(=C\c3ccco3)c2=O)=C(C(=O)OC(C)C)C1c1ccco1 (stereo not drawn)	10µM*	-8.4%
O=C(Nn1c(O)c(C=C2N=c3ccccc3=N2)sc1=S)c1ccccc1Cl	-28.8%	-13.2%
O=C(Nc1ccc2nc(SCC(=O)N3CCc4ccccc43)sc2c1)c1ccccc1	u	-4.7%
CCOC(=O)c1[nH]c2c(c1Cc1ccccc1)C(=O)CC(c1ccc(C(C)(C)C)cc1)C2 (stereo not drawn)	10µM*	-3.6%
Cc1ccc(NC(=O)c2ccc(CNS(=O)(=O)c3cccc(C(F)(F)F)c3)cc2)cc1	25.1µM*	-12.7%
O=[N+]([O-])c1cc(S(=O)(=O)N2CCCC2)ccc1N/N=C1/CCCc2ccccc21	15.8µM*	-6.5%
CC(C)N(C(=O)Cn1cc(SCC(=O)Nc2ccccc2C(F)(F)F)c2ccccc21)C(C)C	-3.3%	-0.8%
Nc1[nH]c(=S)[nH]c(=O)c1N=Nc1c(Br)cc(S(N)(=O)=O)cc1Br	1.2%	-0.8%
Cc1cccc(N2CCN(c3nc4ccc(C)cc4n4cnnc34)CC2C)c1 (stereo not drawn)	-3.4%	-2.9%
O=C(Nc1cccc(F)c1)N1CC[C@@]2(CCCN(C(=O)c3ccncc3)C2)C1	-3.6%	3.0%
CCOc1ccc(-n2c(SCC(=O)Nc3cc(OC)c([N+](=O)[O-])cc3C)nc3ccccc32)cc1	7.94µM*	-2.5%
O=C(c1ccncc1)N1CCC2(CC1)CCN(c1ccccc1)CC2	-4.1%	-0.2%
Cc1ccc(NC(=O)Cn2nnc(C(=O)NCCc3ccccc3)c2N)cc1Cl	u	-3.8%
COCCOC(=O)c1ccccc1C(=O)OCCOC	1.5%	6.3%
COc1ccc2oc(=N)c(C(=O)Nc3ccccc3)cc2c1	5.4%	3.9%
CSc1nncc(/C(C)=N\Nc2ccccc2)n1	5.8%	6.5%
Cc1ccc(OCCSCc2nnc(NC(=O)Nc3cccc(Cl)c3)s2)cc1	15.8µM*	-1.5%
CCn1c(C)c(C2=CCN(S(=O)(=O)c3ccc(C)cc3)CC2)c2ccccc21	u	-4.3%
Cc1snc2sc(C(=O)c3ccc(Br)cc3)c(N)c12	15.8µM*	20µM*
